Reference: publication PMC4336329 (PLoS ONE, 2015)
In all, about 310,000 compounds went through this assay and about 14,000 (4.5%) showed an effect of 50% or more. Effects have a minus sign here. The sample as a whole holds a higher share of strong results than the screen did.
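Also: peak tail current of the secondary pulse compared with the same well before compound.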

Each molecule was assayed against human ether-à-go-go-related gene (hERG) potassium channel (human, UniProt Q12809) (assay: primary screen, population patch clamp on CHO cells stably expressing hERG; higher = less effect of the substance).
human ether-à-go-go-related gene (hERG) potassium channel, sequence (Q12809 whole entry, looked up): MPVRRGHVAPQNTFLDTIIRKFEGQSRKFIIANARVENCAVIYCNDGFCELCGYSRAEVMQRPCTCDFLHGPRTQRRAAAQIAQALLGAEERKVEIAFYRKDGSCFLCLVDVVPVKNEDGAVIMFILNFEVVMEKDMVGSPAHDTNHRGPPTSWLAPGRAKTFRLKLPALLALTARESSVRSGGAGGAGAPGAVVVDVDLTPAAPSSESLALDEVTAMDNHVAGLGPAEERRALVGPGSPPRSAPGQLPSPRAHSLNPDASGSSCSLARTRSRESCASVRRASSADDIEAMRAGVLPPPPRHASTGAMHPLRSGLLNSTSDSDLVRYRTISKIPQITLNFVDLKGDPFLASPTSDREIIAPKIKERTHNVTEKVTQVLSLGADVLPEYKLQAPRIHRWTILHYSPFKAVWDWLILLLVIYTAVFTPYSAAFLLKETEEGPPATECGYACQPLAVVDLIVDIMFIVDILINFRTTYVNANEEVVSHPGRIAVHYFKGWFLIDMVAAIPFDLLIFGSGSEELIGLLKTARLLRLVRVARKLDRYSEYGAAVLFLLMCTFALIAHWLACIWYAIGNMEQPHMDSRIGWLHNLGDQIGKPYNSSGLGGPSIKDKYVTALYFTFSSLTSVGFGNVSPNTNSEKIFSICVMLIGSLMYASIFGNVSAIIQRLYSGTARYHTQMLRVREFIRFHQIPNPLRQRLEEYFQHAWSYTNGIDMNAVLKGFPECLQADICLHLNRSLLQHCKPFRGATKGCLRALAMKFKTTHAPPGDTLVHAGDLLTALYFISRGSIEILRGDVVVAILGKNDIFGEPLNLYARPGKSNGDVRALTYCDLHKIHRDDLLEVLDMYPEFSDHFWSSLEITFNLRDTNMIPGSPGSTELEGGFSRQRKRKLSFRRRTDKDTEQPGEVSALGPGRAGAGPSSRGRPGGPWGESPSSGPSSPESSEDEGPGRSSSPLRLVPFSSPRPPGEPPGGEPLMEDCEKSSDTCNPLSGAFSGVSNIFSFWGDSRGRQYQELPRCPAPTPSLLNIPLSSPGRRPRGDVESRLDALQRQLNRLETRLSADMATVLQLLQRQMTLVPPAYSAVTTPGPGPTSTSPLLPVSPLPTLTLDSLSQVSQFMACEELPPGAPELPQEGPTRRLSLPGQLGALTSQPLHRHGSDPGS
With CCN1CCN(CCOc2ccc(Br)cc2C)CC1.O=C(O)C(=O)O the “hERG current change (%, negative = inhibition) at 10uM” value was -46.6%.
In the case of CCCc1cc(Nc2cccc(OCC)c2)n2ncnc2n1, the “hERG current change (%, negative = inhibition) at 10uM” value is reported as -68%.
O=C(NCc1ccccc1)N1CCC(CO)(CCc2ccccc2)CC1 was tested, and the “hERG current change (%, negative = inhibition) at 10uM” value was -38%.
CS(=O)(=O)c1cccc(C(=O)N(CCc2ccccc2)Cc2cccs2)c1 was tested, and the “hERG current change (%, negative = inhibition) at 10uM” value was -48.6%.
For CC(C)(C)c1ccc(/C=C/C(=O)NC2=NCCS2)cc1, the “hERG current change (%, negative = inhibition) at 10uM” value was 10.5%.
For CC(=O)c1c(C)[nH]c(C(=O)COC(=O)CN(C)S(=O)(=O)c2ccc(Cl)cc2)c1C, the “hERG current change (%, negative = inhibition) at 10uM” value was -57.8%.
For Cc1ccc(-c2ccc(S(=O)(=O)NCC3CCCO3)cc2)cc1 (stereo not drawn), the “hERG current change (%, negative = inhibition) at 10uM” value was 26.2%.
N=c1c(C(=O)NC2CCCC2)cc2c(=O)n3ccccc3nc2n1CCN1CCOCC1 was tested, and the “hERG current change (%, negative = inhibition) at 10uM” value was -91.9%.
With COc1cccc(NC(=S)NNC(=O)CCn2cc([N+](=O)[O-])cn2)c1 the “hERG current change (%, negative = inhibition) at 10uM” value was -2.61%.
For Cc1ccsc1C(=O)OCC(=O)NCCNC(=O)COC(=O)c1sccc1C, the “hERG current change (%, negative = inhibition) at 10uM” value was 15.7%.
Cc1noc(C)c1S(=O)(=O)N1CCC(C(=O)N2CCN(c3ccccc3Cl)CC2)CC1 was tested, and the “hERG current change (%, negative = inhibition) at 10uM” value was -13.6%.
With CCCN1C2CCCC1CC(NC(=S)Nc1cc(C)ccc1C)C2 (stereo not drawn) the “hERG current change (%, negative = inhibition) at 10uM” value was 11.6%.
NS(=O)(=O)c1ccc(CCNC(=O)Cn2c(=O)c3cccn3c3cccnc32)cc1 was tested, and the “hERG current change (%, negative = inhibition) at 10uM” value was 22.3%.
In the case of Cc1cc(C)cc(N(CCC#N)C(=O)CSc2n[nH]c(N)n2)c1, the “hERG current change (%, negative = inhibition) at 10uM” value is reported as 12.6%.
Cc1cc(S(=O)(=O)Nc2cccc(C(=O)O)c2)c(C)c(S(=O)(=O)c2ccc(Cl)cc2)c1 was tested, and the “hERG current change (%, negative = inhibition) at 10uM” value was 18.8%.
In the case of CC[C@H](C)Cc1cn([C@@H](CCCN=C(NC(=O)OC(C)(C)C)NC(=O)OC(C)(C)C)C(=O)NCCCCCCCCCCC(=O)N2CCN(C(=O)OC(C)(C)C)CC2)nn1, the “hERG current change (%, negative = inhibition) at 10uM” value is reported as 4.2%.
Cc1nnc(SCC(=O)Nc2ccc3c(c2)OCO3)n(N)c1=O was tested, and the “hERG current change (%, negative = inhibition) at 10uM” value was 11.3%.
O=C(NCC1COCCO1)C1CCN(S(=O)(=O)c2ccccc2)CC1 (stereo not drawn) was tested, and the “hERG current change (%, negative = inhibition) at 10uM” value was -7.05%.
c1ccc(-n2nnnc2-c2cnc(-c3cccnc3)nc2-c2cccs2)cc1 was tested, and the “hERG current change (%, negative = inhibition) at 10uM” value was -10.6%.
With COc1ccccc1N1CCN(Cc2nnnn2CCc2ccccc2)CC1.Cl the “hERG current change (%, negative = inhibition) at 10uM” value was 8.3%.
For CSc1nnc(NC(=O)CCc2ccccc2)s1, the “hERG current change (%, negative = inhibition) at 10uM” value was -6.33%.
With Cc1ccc(S(=O)(=O)N2CCC(=O)N(CCOCc3ccc(Cl)cc3)CC2)cc1 the “hERG current change (%, negative = inhibition) at 10uM” value was -60.1%.
With O=C(/C=C/c1ccc(OCc2c(F)cccc2Cl)cc1)N1CCOCC1 the “hERG current change (%, negative = inhibition) at 10uM” value was -30.1%.
With CCOC(=O)C1(CCOc2ccccc2)CCN(S(=O)(=O)N(C)C)CC1 the “hERG current change (%, negative = inhibition) at 10uM” value was -1.79%.
With O=C(COC(=O)c1cc2c(s1)CCCC2)NCc1ccccc1Cl the “hERG current change (%, negative = inhibition) at 10uM” value was 1.44%.
With CCOC(=O)C1C(=O)C=C(c2ccc(NS(C)(=O)=O)cc2)CC1c1ccco1 (stereo not drawn) the “hERG current change (%, negative = inhibition) at 10uM” value was -80.3%.
In the case of CN(C)CCNC(=O)c1cc2c(s1)-c1ccccc1OC2, the “hERG current change (%, negative = inhibition) at 10uM” value is reported as -67.2%.
With Cc1cc(C)nc(NS(=O)(=O)c2ccc(N)cc2)n1 the “hERG current change (%, negative = inhibition) at 10uM” value was 12%.
In the case of CCCc1cc(-c2ccc3c(c2)COc2c4ccccc4nn2-3)on1, the “hERG current change (%, negative = inhibition) at 10uM” value is reported as -21.4%.
In the case of CC(OC(=O)Cn1cnc2c1c(=O)n(C)c(=O)n2C)C(=O)NC1CCCCC1C (stereo not drawn), the “hERG current change (%, negative = inhibition) at 10uM” value is reported as 15.4%.
With COc1cc(CCC(=O)Nc2nccs2)cc(OC)c1OC the “hERG current change (%, negative = inhibition) at 10uM” value was 3.1%.
For O=C(c1cc(-c2ccncc2)nc2ccc(Br)cc12)N1CCN(c2ccccn2)CC1, the “hERG current change (%, negative = inhibition) at 10uM” value was -37.2%.
In the case of CCOC(=O)c1cnc2ccc(C)cc2c1NCCO, the “hERG current change (%, negative = inhibition) at 10uM” value is reported as -66.4%.
In the case of COc1cc(/C=N/NC(=O)Cc2ccccc2)cc([N+](=O)[O-])c1O, the “hERG current change (%, negative = inhibition) at 10uM” value is reported as 10%.
With CCS(=O)(=O)N1CCN(C2CCC(c3ccccc3)CC2)CC1.O=C(O)C(=O)O (stereo not drawn) the “hERG current change (%, negative = inhibition) at 10uM” value was -17.2%.
COc1ccc(Cl)cc1NC(=O)CN1CCCCCC1 was tested, and the “hERG current change (%, negative = inhibition) at 10uM” value was -8.36%.
In the case of O=C(N/N=C/c1cn(-c2cccs2)nc1-c1ccccc1)c1ccc(O)cc1, the “hERG current change (%, negative = inhibition) at 10uM” value is reported as 13.8%.
For CCc1nnc2n1N=C(c1ccc(Cl)cc1)CS2, the “hERG current change (%, negative = inhibition) at 10uM” value was 8.48%.
For CCc1nc(OCCN(C)C)c2oc3ccccc3c2n1, the “hERG current change (%, negative = inhibition) at 10uM” value was -4.1%.
For CC1(C)CC(=O)c2c(Cc3ccccc3)noc2C1, the “hERG current change (%, negative = inhibition) at 10uM” value was 12.1%.
O=C(c1ccco1)N1CCN(C(=S)NC2CC3CCC2C3)CC1 (stereo not drawn) was tested, and the “hERG current change (%, negative = inhibition) at 10uM” value was -67.3%.
With O=C(c1sccc1Br)N1CCN(Cc2ccc3c(c2)OCO3)CC1 the “hERG current change (%, negative = inhibition) at 10uM” value was -11%.
